# Reference: PubChem BioAssay AID1347076 (National Center for Advancing Translational Sciences (NCATS), 2019)
# “And” between values parts separate entries of the source, which are not always exact repeats. Equal entries are not always repeated. Hit rate of the full screen: of about 400,000 compounds, about 13,000 (3.2%) were called active. Not shown: some 18% with an inconclusive outcome. Calls follow the shape of the dose curve; as a rule, active = well fitted cell-killing curve with a large enough effect; inconclusive = small, poorly fitted or top-dose-only effect, or effect the other way; inactive = flat fitted curve, though single readings scatter. Only a selection was taken, and actives are over-represented in it overall.
# Test: qHTS assay for MDR1-selective chemotherapeutics: Primary screen using the drug-selected MDR subline cells KB-V1; also: nearly all actives have a fitted effect of over 60% in size
# Details: KB-V1 MDR cells viability, CellTiter-Glo, 72 h; series mostly up to 46.1 µM; activity change, negative = cytotoxicity: at the top concentration
# In short: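 Cytotoxicity toward P-gp-expressing KB-V1 cells was determined as loss of CellTiter-Glo luminescence after 72 h at 37 degrees C. Compounds were tested in quantitative HTS format across a concentration range, with curves fitted to normalized data.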
# % is scaled to controls: 0 for no effect and ±100 for the full control effect; potency is read from the fitted curve at half-maximal effect.
SMILES,Potency,"activity change, negative = cytotoxicity"
CC(=O)N1Cc2cc(C(=O)NCc3cccc(F)c3)nc(-c3cccc(C4=CCCCC4)c3)c2[C@H]1CCO,–,-10.4% (inactive)
COc1ccc(NC(C(=O)Nc2cccc(C(C)=O)c2)c2ccccc2)cc1 (configuration not stated),4.61 µM (active),–
Cc1cc(Cl)ccc1OCCCC(=O)NCc1ccncc1,16.4 µM (active),–
COc1ccccc1N(CC(=O)Nc1ccccc1C(=O)N1CCCC1)S(C)(=O)=O,–,-2.86% (inactive)
O=C(Nc1ccc2c(c1)OCCO2)C(C1CC1)N1CCC(Cc2ccccc2)CC1 (configuration not stated),–,6.42% (inactive)
CN1CCn2cnc(C(=O)NCC(=O)OC(C)(C)C)c2C1=O,–,15.1% (inactive)
CCOc1ccc(-c2nonc2NC(=O)c2oc3ccc(C)cc3c2C)cc1OCC,–,4.56% (inactive)
CC1=C(C(=O)N(C)C)CC(CC(=O)NCCc2ccccn2)C(=O)N1CCC1=CCCCC1 (configuration not stated),–,-2.02% (inactive)
COc1ccc(OCCn2cc(C(=O)C3CCCCC3)c3ccccc32)cc1,–,-19% (inactive)
CNS(=O)(=O)c1ccc2c(c1)[nH]c(=S)n2C,–,8.16% (inactive)
CNC(=O)NC(=O)C(OC(=O)c1cccc(S(=O)(=O)N2CCCCC2)c1)c1ccccc1 (configuration not stated),23.1 µM (active),–
O=C(NC(=O)c1ccccc1)Nc1ccccc1O,–,13.8% (inactive)
O=C(Nc1ccc(Cl)cc1)c1csc([C@H]2C[C@H](O)[C@@H](CO)O2)n1,–,-8.14% (inactive)
CCCCCOC(=O)NCCOC(=O)Nc1ccc(C(=O)OCC)cc1,16.4 µM (active),–
COCCCNC(NC(=O)c1ccc(C)cc1)C(Cl)(Cl)Cl (configuration not stated),20.6 µM (active),–
COc1ccc(S(=O)(=O)NCCCCOc2ccc(Cl)cc2)cc1,–,2.27% (inactive)
CO[C@@H]1CN(C)C(=O)c2cc(NC(=O)Nc3cc(F)ccc3F)ccc2OC[C@H](C)N(C(=O)c2ccccn2)C[C@@H]1C,–,5.61% (inactive)
CCOC(=O)c1csc(NC(=O)c2ccc(S(=O)(=O)N3CCCC3)cc2)n1,–,14.3% (inactive)
Cc1ccc(C)c2[nH]c(=O)c(CN(Cc3cccnc3)C(=S)NCc3ccco3)cc12,–,-4.35% (inactive)
O=C(O)CCCCCNc1ncnc2ccc(Br)cc12,–,-28.3% (inactive)
CCOC(=O)N1CCN(S(=O)(=O)c2ccc(OC)cc2)CC1,–,-6.07% (inactive)
COc1cc(NS(=O)(=O)c2ccc(NC(C)=O)cc2)cc(OC)c1,–,-3.57% (inactive)
Cc1ccc(S(=O)(=O)N(CCc2ccccc2)c2ccc3c(c2)C2CC3CCN2C(=O)OCc2ccccc2)cc1 (configuration not stated),–,-9.87% (inactive)
O=S(=O)(c1ccc(SCc2ccccc2)nc1)N1CCCCCC1,–,-12.3% (inactive)
Cc1cccc(C(=O)OCC(=O)Nc2ccc(F)cc2)c1,–,2.36% (inactive)

SMILES,Potency,"activity change, negative = cytotoxicity"
COc1ccccc1N1CCN(C(=O)c2cn(-c3ccccc3)nc2-c2cccnc2)CC1,–,-21.6% (inactive)
COc1ccc(NC(=O)CSc2nc(NS(=O)(=O)c3ccc(C)cc3)cc(=O)[nH]2)cc1,3.66 µM (active),–
COc1ccc(C(=O)Nc2c(Cl)cc(Cl)cc2C(=O)N2CCC(C)CC2)cc1,3.26 µM (active),–
CN(CC(=O)Nc1cccc(F)c1)C(=O)C1=COCCO1,–,17.7% (inactive)
CC(Sc1nnc(C2CC2)n1C1CC1)C(=O)Nc1ccc(C(N)=O)cc1 (configuration not stated),–,6.16% (inactive)
CCOC(=O)c1c(C)[nH]c(C)c1C(=O)COC(=O)/C=C/c1cccc([N+](=O)[O-])c1,–,7.85% (inactive)
Clc1ccccc1SCc1nc2ccccc2[nH]1,20.6 µM (active),–
CCc1nn(CC(=O)Nc2cccc(C)c2C)c(=O)c2cc3sccc3n12,–,2.25% (inactive)
CCOC(=O)C1CCC(CN(Cc2ccc(OC)cc2)S(=O)(=O)c2ccc(F)c(C(=O)Nc3cc(C)ccc3C)c2)CC1 (configuration not stated),–,22.9% (inactive)
O=C(OCc1cn([C@@H]2C[C@H](c3ccc(Cl)cc3)N(Cc3cccs3)C[C@H]2O)nn1)c1ccccc1,–,-16.6% (inactive)
COC(C(=O)Nc1ccc(S(=O)(=O)Nc2ccc(C)c(C)c2)cc1)c1ccccc1 (configuration not stated),20.6 µM (active),–
CC(Cc1cccs1)NC(=O)c1cccc(Cl)c1 (configuration not stated),–,-0.81% (inactive)
COc1ccc(-c2cc(C(=O)N3CCN(c4ccc(F)cc4)CC3)no2)cc1,18.4 µM (active),–
CC(=O)c1cccc(-c2cnc3c(NC=O)cc(-c4ccccc4Oc4ccccc4)cn23)c1,–,-17.7% (inactive)
CCN(CCO)C(=S)Nc1cc(C(=O)OC)ccc1C(=O)OC,–,-19.1% (inactive)
CC(C)(C)Cc1c(C2CCCCC2)nc2ccc(Br)cn12,–,11% (inactive)
COc1ccc(C(=O)NCC2CCCO2)cc1S(=O)(=O)NCc1ccc(Cl)cc1 (configuration not stated),–,-13.3% (inactive)
CN(C)c1cccc(NC(=O)c2ccc(-c3ccc(F)c(F)c3)c3ccoc23)c1,–,-1.95% (inactive)
Cc1cc(C)nc(NS(=O)(=O)c2ccc(NC(=O)c3cc(=O)c4ccc(C)c(C)c4o3)cc2)n1,–,10.1% (inactive)
CC(C)CNC(=O)C(=O)NCC(c1ccc2c(c1)OCO2)N1CCOCC1 (configuration not stated),–,8.13% (inactive)
O=C(NCc1ccc(F)cc1)c1cc(C2CCCCN2C(=O)c2ccccn2)on1 (configuration not stated),–,5.02% (inactive)
COc1cc(C)c(C)cc1S(=O)(=O)N1CCCc2ccccc21,–,-18.2% (inactive)
CCN1C(=O)[C@H]2[C@@H](c3ccc(C(F)(F)F)cc3)N[C@]3(CCCN(Cc4ccc(Br)cc4)C3=O)[C@H]2C1=O,–,-9.24% (inactive)
CCc1nnc(NC(=O)CSc2nnc(Cc3ccccc3)n2-c2ccc(OC)cc2)s1,–,10.7% (inactive)
O=C(N/N=C/c1cccc(Br)c1)c1ccc(N2CCCC2=O)cc1,16.4 µM (active),–

SMILES,Potency,"activity change, negative = cytotoxicity"
O=C(NCCCN1CCOCC1)C1CCCN(S(=O)(=O)N2CCCCC2)C1 (configuration not stated),–,1.22% (inactive)
CC1(C2CC2)NC(=O)N(CC(=O)N2CCN(c3ccccc3F)CC2)C1=O (configuration not stated),–,-20.2% (inactive)
O=C(Cn1cc(C(F)(F)F)ccc1=O)N/N=C/c1ccc(Cl)cc1Cl,–,-21.2% (inactive)
CCOc1ccc2nc(N3CCCN(C(=O)Nc4ccccc4C)CC3)c(C#N)cc2c1,18.4 µM (active),–
CCN1C(=O)c2ccccc2S(=O)c2ccc(C(=O)NCc3ccc(F)cc3)cc21 (configuration not stated),–,-21.4% (inactive)
Cc1c(NS(=O)(=O)c2ccc(Cl)cc2)c(=O)n(-c2ccccc2)n1C,–,21.8% (inactive)
Cn1ncc([N+](=O)[O-])c1C(=O)Nc1cc(Cl)ccc1Cl,–,-28.7% (inactive)
Cc1cccc(-c2cnc(C(O)c3cc(C)cc(C)c3)[nH]2)c1 (configuration not stated),–,-1.95% (inactive)
O=C(Nc1ccccn1)C1CCN(S(=O)(=O)c2ccc3c(c2)OCCO3)CC1,–,-5.52% (inactive)
COc1ccc(NC(=O)C2(C)Cc3c(-c4cccc(NC(C)=O)c4)ccnc3O2)cc1 (configuration not stated),–,0% (inactive)
COc1ccc(C)cc1N(CC(=O)N1CCCC1)S(=O)(=O)c1ccccc1,–,-5.7% (inactive)
CCCCN1C(=O)C(CC(=O)NCc2cccs2)CC(C(=O)N2CCOCC2)=C1C (configuration not stated),–,21.1% (inactive)
COc1ccc(Cl)cc1NC(=O)COc1ccc2c(c1)OCO2,–,23.4% (inactive)
COCCNC(=O)C1(C)CCCN(Cc2cccc(F)c2)C1 (configuration not stated),–,5.35% (inactive)
CCOC(=O)c1ccc(NC(=O)c2csc3c2CCCCC3)cc1,–,16.5% (inactive)
Cc1[nH]c2ccc(C(=O)N3CCN(C)CC3)cc2c1C,–,0.208% (inactive)
CC(C)Cn1c(=O)c2ccccc2n2c(-c3cccc(Cl)c3)nnc12,–,0% (inactive)
C#C[C@]1(O)CC[C@H]2[C@@H]3CCC4=CC(=O)CC[C@@H]4[C@H]3CC[C@@]21CC,13 µM (active) and 7.31 µM (active),–
Cc1ccc(-c2cnc(C(O)c3cccc(C)c3C)[nH]2)cc1 (configuration not stated),–,0.531% (inactive)
COc1cc(NC(=O)C2=CC(c3ccc(C)cc3)=NS(=O)(=O)N2C)cc(OC)c1OC,–,8% (inactive)
O=C(NCc1cccs1)C1CCN(S(=O)(=O)c2ccc3c(c2)OCCO3)CC1,–,10.7% (inactive)
CCCC(=O)Nc1ccc2oc(-c3ccc(O)c(Br)c3)nc2c1,–,0% (inactive)
CC(=O)c1ccccc1NC(=O)COC(=O)C1COc2ccccc2O1 (configuration not stated),–,10.8% (inactive)
O=C(Cn1cnc2c(cnn2-c2ccccc2)c1=O)NCc1ccccc1,5.17 µM (active),–
C=CCOc1ccccc1/C=N/NC(=O)Cc1ccccc1,–,-7.11% (inactive)

SMILES,Potency,"activity change, negative = cytotoxicity"
CC(=O)Nc1cccc(-c2ccnc3c2CC(C)(C(=O)NCc2ccccc2)O3)c1 (configuration not stated),16.4 µM (active),–
CCc1nc2ccc(C(=O)NCc3ccc(OC)cc3)cn2c1N(CC)Cc1cccc(Br)c1,–,-14.4% (inactive)
CCS(=O)(=O)c1ccc(O)c(NC(=O)COc2ccc(Cl)cc2)c1,–,10.8% (inactive)
CCOc1ccc(-c2n[nH]c(=S)n2/N=C/c2cc3c(cc2[N+](=O)[O-])OCO3)cc1,–,-20.5% (inactive)
Cc1cc(C)cc(NC(=O)Cn2nc(N3CCN(c4ccccc4)CC3)ccc2=O)c1,–,0% (inactive)
Oc1cccc(/C=N/Nc2ccc(Cl)nn2)c1O,–,-22.1% (inactive)
COc1cc(OC)cc(C(=O)N[C@H](C(=O)NNC(=O)c2ccc(Br)cc2)C(C)C)c1,–,-1.18% (inactive)
CC(=O)NCCC(=O)Nc1cc(S(=O)(=O)N2CCOCC2)ccc1N1CCOCC1,–,3.79% (inactive)
Clc1ccccc1CSc1nnc(-c2ccco2)c(-c2ccco2)n1,20.6 µM (active),–
Cc1nn(Cc2ccc(Cl)cc2)c(Cl)c1/C=N/NC(=O)CNc1ccccc1F,3.26 µM (active),–
O=C(Nc1ccc(Br)cc1)c1ccc(Br)c(S(=O)(=O)NCc2ccccc2)c1,13 µM (active),–
CCOC(=O)C1CCCN(C(=O)c2cc(-c3cccs3)oc2C)CC1 (configuration not stated),–,-0.946% (inactive)
CC(C)c1ccc(-c2noc(C3CCCN(S(C)(=O)=O)C3)n2)cc1 (configuration not stated),18.4 µM (active),–
COc1ccc(N2CCN(C(=O)C3CCN(C(=O)c4ccccc4Cl)CC3)CC2)cc1,–,-0.446% (inactive)
Cc1ccc(F)cc1NC(=O)N1CCCN(c2ccc(C(F)(F)F)cn2)CC1,20.6 µM (active),–
COc1ccc(C(=O)N[C@H](C(=O)NCc2ccccc2)C(C)C)cc1,–,0% (inactive)
COC(=O)[C@@]12C[C@@H](CC(=O)NCCCCc3ccccc3)C(=O)N(Cc3ccccc3)C1=CCC(C)(C)C2,23.1 µM (active),–
O=C(c1cnn2c1NC(=C1CC1)C=C2C(F)F)N1CCc2ccccc2C1,–,7.8% (inactive)
CC(C)(O)C#Cc1ccc(CNC[C@H]2O[C@@H](n3cnc4c(=O)[nH]c(N)nc43)[C@H](O)[C@@H]2O)s1,–,8.09% (inactive)
CCOC(=O)c1c(NC(=O)CSc2cn(CCNC(=O)c3cccc(C(F)(F)F)c3)c3ccccc23)sc2c1CCC2,–,10.6% (inactive)
Cc1ccc(C(C)C)cc1OCCN1CCCC1,–,2.61% (inactive)
O=C(CCC(=O)N1CCN(S(=O)(=O)c2ccccc2)CC1)NC1CCCc2ccccc21 (configuration not stated),–,-9.17% (inactive)
